# Data published in the supplement of paper PMC3334620.
# In all, about 33,000 sequences were measured (“E-score (-0.5 to 0.5)”: median about -0.032, highest 2% from about 0.36 on). This is one part of a sample in which the highest values are shown more often than they occur.
# Molecular target: T1, Sko1 (UniProt Q02100)
# T1 sequence: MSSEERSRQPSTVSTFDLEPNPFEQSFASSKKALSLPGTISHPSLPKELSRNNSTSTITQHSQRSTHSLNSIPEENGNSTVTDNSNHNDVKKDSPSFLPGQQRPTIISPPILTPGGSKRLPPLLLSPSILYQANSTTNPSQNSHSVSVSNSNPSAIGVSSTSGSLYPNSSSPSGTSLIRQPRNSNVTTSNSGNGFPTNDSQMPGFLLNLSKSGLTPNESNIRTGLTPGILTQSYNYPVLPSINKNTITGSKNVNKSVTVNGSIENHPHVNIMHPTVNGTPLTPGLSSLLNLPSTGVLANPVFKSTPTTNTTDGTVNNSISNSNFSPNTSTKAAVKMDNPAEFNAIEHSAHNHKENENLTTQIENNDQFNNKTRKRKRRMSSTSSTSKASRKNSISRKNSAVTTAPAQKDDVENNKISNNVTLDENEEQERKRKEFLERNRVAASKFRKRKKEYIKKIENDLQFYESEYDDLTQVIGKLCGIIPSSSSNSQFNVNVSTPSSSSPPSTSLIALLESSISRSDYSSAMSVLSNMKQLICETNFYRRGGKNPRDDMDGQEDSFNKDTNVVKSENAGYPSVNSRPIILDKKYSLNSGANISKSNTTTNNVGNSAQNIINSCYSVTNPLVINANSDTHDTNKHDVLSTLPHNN
# Test: PBM E-score (8-mer binding enrichment) (E-score (-0.5 to 0.5)); higher = stronger / more preferred TF binding
# Conditions: protein concentration: 200 nM; construct: GST-full length
# In short: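 The E-score, a modified Wilcoxon-Mann-Whitney statistic, was computed by the Universal PBM Analysis Suite for every ungapped eight-base word pooled with its reverse complement. Scans behind it were normalised with masliner after bound GST-tagged yeast transcription factors were detected with fluorescent anti-GST. The proteins, at about 100-200 nM, had been applied to universal all-10-mer Agilent arrays made double-stranded by primer extension.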
row,Sequence,PBM E-score
1,ACATTACT,0.0825
2,CCGTGTAA,-0.0449
3,ATGTATGG,0.0987
4,GCGTAGAC,0.0511
5,GCGTCGAC,0.0596
6,CGCGTACG,0.401
7,AAGTAAAT,0.139
8,CGTGCGAC,0.0911
9,CTGGCGTA,0.138
10,AATCACGC,0.205
11,GTCTCCTA,0.0919
12,CTTACGAC,0.16
13,AGATTACC,0.108
14,CAGGCCGA,-0.182
15,ACGTCTAT,0.338
16,TCCGTAAA,-0.0256
17,CGAATGAC,0.351
18,AGCCTTTA,0.0785
19,GCGCCATA,0.0343
20,ACGTTTTG,0.393
21,GCATCGCA,-0.35
22,ACCGTAAG,0.123
23,ATTACCTG,0.067
24,GCAAACGA,0.136
25,TGAATGAA,0.197

row,Sequence,PBM E-score
1,GATGACAC,0.257
2,ACGTGTGA,0.401
3,AATGCGTG,0.214
4,ACGTTTAC,0.345
5,CCACGTGC,0.341
6,CTGTCATA,0.141
7,AATTACGA,0.411
8,CCAGAGAA,0.0433
9,AGATGGTC,-0.139
10,ATGGCTCC,-0.249
11,AACGTAGT,0.414
12,GTAATGAC,0.399
13,AGTCGTCA,0.37
14,CCGTAAAC,0.104
15,CATCGTCC,0.0258
16,CTCGGTAC,-0.0539
17,CCACGTAA,0.456
18,ACGTTTCC,0.294
19,AACGTGAA,0.14
20,CATGCCTC,0.0373
21,ACTACTGC,-0.0692
22,GCACCTGC,-0.202
23,CGTATTAC,0.387
24,AGCCGCAG,-0.223
25,CGTTTTGC,0.177

row,Sequence,PBM E-score
1,AGGAGATC,-0.214
2,CCGTCATC,0.36
3,AAAACAGT,0.0855
4,AGCGTAAG,0.0565
5,GAGGTTCC,-0.182
6,ACGGTTTA,-0.0562
7,GATGACGA,0.474
8,ACGACGTA,0.446
9,ACACGCAA,0.376
10,CGTCATGA,0.471
11,ACGCAGAC,0.0967
12,ATACGTTA,0.436
13,GTGACATA,0.381
14,ACTGCAAC,-0.0632
15,CGACGAAG,0.00357
16,CGTGACCA,-0.0216
17,GCGCAATA,0.0795
18,AATGCGTA,0.39
19,CCGATTCC,-0.0807
20,CCCAGCGC,-0.229
21,ACCTACGC,0.293
22,CACGTCGG,0.183
23,GTACGCGA,0.277
24,ACCCACGT,0.374
25,AACTGAAG,0.0972

row,Sequence,PBM E-score
1,CGATGACC,0.0462
2,ACTAGACT,-0.176
3,CAGCGTCA,0.269
4,GGTGAGCA,-0.0791
5,CAACATCA,0.294
6,GAACGACC,-0.306
7,CCGTGCGC,-0.067
8,AGTGCGTG,0.152
9,AACTTACG,0.408
10,AAGGTCGA,-0.0566
11,AACGTATA,0.406
12,AGCAGGGC,-0.225
13,GGTGCGTA,0.299
14,CACGTCCA,0.254
15,ATGTGTGG,-0.144
16,ACAAGTTG,-0.041
17,GTCCAGTA,-0.0738
18,ACGTGGTG,0.376
19,AATCGTCC,0.0937
20,AGGCTTGA,-0.0134
21,TAGTTCAA,0.0959
22,CGCGACTA,-0.0528
23,AGTCAGTC,-0.02
24,ACACACGG,-0.0648
25,CACTAGAA,0.023

row,Sequence,PBM E-score
1,GTGACGGA,0.174
2,ATGCGTAG,0.3
3,GATCAAAA,0.0898
4,AGTGACCC,-0.23
5,CCTATGCC,-0.3
6,ATCACGGA,0.126
7,ATTCGTCA,0.464
8,ACTTATTA,0.157
9,CAATTACG,0.455
10,CGTCATAA,0.487
11,CATGGTAG,-0.193
12,CCGTCTTC,-0.306
13,GGTAATAC,0.178
14,CCCCGTAA,0.0319
15,AAAGTAAA,0.0553
16,CCCGTCAA,-0.0876
17,CATCTTAC,0.228
18,ACGTAGCC,0.388
19,ATCAAGTA,0.0281
20,CGGGCTCC,-0.343
21,AGCCCTAT,-0.331
22,AATTACAG,0.113
23,ATCTGGGA,-0.147
24,CTCTTACA,-0.0812
25,CTCGGCGA,-0.0899

row,Sequence,PBM E-score
1,ACACGTCG,0.335
2,ATACGGAA,0.141
3,ATTACAAA,0.234
4,AAGATGCT,-0.0361
5,GCGTCACC,0.341
6,GGAACGTA,0.289
7,ACGTAACC,0.469
8,ACGTCACG,0.486
9,ACGTTTAA,0.406
10,AACCGCGC,-0.0849
11,GCCTACAA,-0.169
12,CGTCATGC,0.469
13,CGCTGACG,0.389
14,CAGTGACG,0.408
15,GACGTACC,0.433
16,CGTCGTCC,-0.0443
17,GTACATTA,0.295
18,ACATTGAA,0.166
19,GGGCTAAA,-0.182
20,ATCACGTC,0.42
21,TCGGGCAA,-0.0812
22,GGCCTCAC,-0.0829
23,AAGCAAGA,0.0771
24,CCCGTACA,-0.273
25,CGCGGTTA,-0.0722

row,Sequence,PBM E-score
1,GCACTGCA,0.0142
2,AGGTTTTG,-0.0965
3,ATACGAAG,0.223
4,ACTGCCTG,-0.0718
5,ATTATGTA,0.398
6,ACGTATTA,0.468
7,ACCTTCGT,0.0282
8,AGTGGGGA,-0.201
9,ATTGCGTG,0.419
10,ATAATGAT,0.278
11,ATGTCAAT,0.226
12,CGACGTAG,0.368
13,GTGAGGTA,0.0525
14,AACTGACG,0.363
15,AGTTGTGA,0.0903
16,CTGCGTAA,0.397
17,GGCAGATA,-0.0846
18,CATACGTA,0.485
19,GTAACGCA,0.217
20,CCGTATAG,-0.115
21,CTCCCCAC,-0.00257
22,GTGCGCAA,0.114
23,CGGTAGCC,0.0295
24,GTATTGCA,0.0688
